Source: PubChem (several laboratories)
This is a sample that favours compounds with a hit; in the whole collection about 3.2% have one here.
NRP1-CendR mod – alters CendR peptide binding to human NRP-1; O14786; inhibition, % at 25 µM; 0.85% of 360,000 active; AID 602438; FAM-RPARPAR peptide binding to NRP-1, fluorescence polarization;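 active means inhibition or corrected inhibition above about 18%, plus a signal ratio from 0.5 to 1.5, limit read from the data, passing the limit was not always enough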
Target sequence (O14786 whole entry, looked up): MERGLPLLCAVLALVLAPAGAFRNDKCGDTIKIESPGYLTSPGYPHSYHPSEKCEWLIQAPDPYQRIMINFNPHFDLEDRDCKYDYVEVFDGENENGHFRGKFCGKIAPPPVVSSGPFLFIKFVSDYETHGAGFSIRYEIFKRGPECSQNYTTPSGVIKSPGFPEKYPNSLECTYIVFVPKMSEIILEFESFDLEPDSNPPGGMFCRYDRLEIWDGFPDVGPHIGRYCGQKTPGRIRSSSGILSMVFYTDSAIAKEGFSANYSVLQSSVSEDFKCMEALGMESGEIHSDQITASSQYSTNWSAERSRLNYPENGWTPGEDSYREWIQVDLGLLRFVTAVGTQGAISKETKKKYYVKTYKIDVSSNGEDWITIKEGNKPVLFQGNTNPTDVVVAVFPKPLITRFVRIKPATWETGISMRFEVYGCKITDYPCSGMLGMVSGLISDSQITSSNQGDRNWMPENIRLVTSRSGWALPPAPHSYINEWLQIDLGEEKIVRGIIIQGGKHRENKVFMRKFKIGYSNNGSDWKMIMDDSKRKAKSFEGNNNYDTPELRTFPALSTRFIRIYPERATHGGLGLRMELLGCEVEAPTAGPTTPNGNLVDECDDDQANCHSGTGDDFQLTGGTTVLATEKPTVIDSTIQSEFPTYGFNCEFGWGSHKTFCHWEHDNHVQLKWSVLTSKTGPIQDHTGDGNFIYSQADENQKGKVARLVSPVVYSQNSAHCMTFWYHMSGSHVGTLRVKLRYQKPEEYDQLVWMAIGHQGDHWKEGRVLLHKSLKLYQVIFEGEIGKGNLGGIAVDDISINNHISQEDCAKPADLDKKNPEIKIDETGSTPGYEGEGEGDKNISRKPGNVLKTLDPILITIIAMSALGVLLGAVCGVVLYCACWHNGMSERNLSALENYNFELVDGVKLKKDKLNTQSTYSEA
MEKK3 PB1 HTS – modulators (inhibitors or enhancers) of MEK5 binding to human MEKK3 PB1 domain; bead-based flow cytometry, Alexa488-MEK5 binding to MEKK3; actives lie on both sides; 0 = blocked by unlabeled MEK5, 100 = vehicle; Q99759; 1.4% of 290,000 active; binding response (% of control), % at 10 µM; AID 1529;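 active means binding response more than 3 SD above or below the average of its plate-row segment, actives on both sides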;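 further: Alexa488 bead fluorescence after subtracting the streptavidin-only scavenger bead signal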
MEKK2 WT-MEK5 – raises or lowers MEK5 binding to wildtype human MEKK2 PB1 domain; bead flow cytometry, Alexa488-MEK5 binding to MEKK2 WT; actives lie on both sides; Q9Y2U5; AID 1531; binding response (% of control), % at 10 µM; 1.1% of 290,000 active; in the data active means binding response below about 67% or above about 130%
SKN-1 block – C. elegans SKN-1 inhibition; inhibition, % at 21.8 µM; 0.49% of 360,000 active; AID 624304; C. elegans VP596 Pgst-4::GFP/RFP ratio, acrylamide-induced, 24 h;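 active means interference check ratio from 0.5 to 1.5 plus GFP to RFP signal ratio inhibition reaching or exceeding a fixed threshold, cut at about 30% in these data, passing the limit was not always enough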
MEKK2 mut-MEK5 – signal of MEK5 binding to mutant human MEKK2 PB1 domain; bead flow cytometry, Alexa488-MEK5 binding to MEKK2 mutant; percent response, % at 10 µM; 0.35% of 290,000 active; in the data active means percent response above about 24%, passing the limit was not always enough
Starred values were filed as active, the others as inactive; x = not tested or not shown; ! = not confirmed by another sample; [ ] = another dose, or the depositor's remark.

SMILES | NRP1-CendR mod | MEKK3 PB1 HTS | MEKK2 WT-MEK5 | SKN-1 block | MEKK2 mut-MEK5
CC(C)(C)OC(=O)NCc1ccc(CNC(=O)c2nc[nH]c2C(=O)N2CCN(C(=O)OC(C)(C)C)CC2)cc1 | 27* | x | x | 8 | x
COc1ccc(CCNC(=O)COC(=O)/C=C/c2cc(OC)ccc2OC)cc1 | 10 | x | x | 5 | x
Fc1ccccc1CSc1ccc(-c2ccco2)nn1 | 2 | 104 | 96 | 39* | -11
COC(=O)c1cc(C)nc2c1c(C)nn2-c1ccccc1 | -8 | x | x | 17 | x
O=C(O)c1cccc(N2CCCC2=O)c1 | 4 | 112 | 106 | 13 | 7
Cn1nccc1C(=O)N1CCN(c2ccccc2Cl)CC1 | 22 | 105 | 109 | 8 | 8
Oc1cccc(Nc2c3ccccc3nc3ccccc23)c1 | 9 | 108 | 118 | 36* | 14
Cc1ccc(C(=O)CN(CCC(=O)O)C(=O)c2ccncc2)cc1 | 22* | x | x | -7 | x
CC(C)OC(=O)c1ccc(NC(=O)c2ccccc2)cc1 | 35* | 97 | 98 | 32 | 0
C=CC[C@@H](CC(=O)N[C@H](CO)Cc1ccccc1)C(=O)N[C@H](COC(=O)[C@@H](CC=C)CC(=O)OC(C)(C)C)Cc1c[nH]c2ccccc12 | 27* | x | x | -12 | x
Cc1ccc(-c2noc(-c3cccs3)n2)cc1 | -1 | 80 | 80 | 67* | -10
Cn1c(=O)c2[nH]c(-c3ccccc3)c(O)c2n(C)c1=O | 36* | 111 | 101 | -6 | 0
Cc1ccc(-c2csc(NC(=O)c3ccno3)n2)cc1 | -20 | 105 | 86 | 37* | 1
Nc1cc2c3c(cccc3c1)C(=O)N(CCN1CCCC1)C2=O | 32* | 101 | 98 | 12 | 5
C=CCN1C(=O)/C(=C/C=C2/N(CC)c3ccc(S(=O)(=O)N(C)C)cc3N2CC)SC1=S | 51 | 65 | 36*[inhibitor] | 46 | -17
COc1ccc(C2=CCCCCC2)c(OC)c1OC | 10 | x | x | 0 | x
O=[N+]([O-])c1c(Nc2ccccc2)ccc2nonc12 | 4 | 100 | 99 | -3 | 3
O=C(c1ccc(Cl)c(S(=O)(=O)N2CCCC2)c1)N1CCN(c2ccccc2)CC1 | 37* | 101 | 94 | 1 | -7
c1ccc(N=Nc2ccc(C3=NCCO3)cc2)cc1 | -8 | x | x | 53* | x
CCN(CC)Cc1c(O)ccc2c(=O)c(-c3ccccc3OC)coc12 | 12 | 102 | 104 | 2 | 1
COc1cccc(CN(CCC(C)C)S(=O)(=O)c2cc(Br)ccc2Br)c1 | 3 | x | x | 10 | x
CC(C)NC(=S)NNc1ncnc2sc3c(c12)CC(C)(C)OC3 | 5 | x | x | 23 | x
COC/C=C/C1=CC2=CC(=O)C(C)(OC(=O)c3cnc4ccccc4n3)C(=O)C2=CN1C(CO)CO (stereo not drawn) | 37* | 98 | 100 | 3 | -7
Cc1ccc2c(c1)N(CCC(=O)NC1CCCCC1C)C(=O)CO2 (stereo not drawn) | -4 | 99 | 98 | 17 | -7
Cc1ccsc1C(=O)Nc1ccc(S(=O)(=O)N2CCOCC2)cc1 | 1 | x | x | -2 | x
SMILES | NRP1-CendR mod | MEKK3 PB1 HTS | MEKK2 WT-MEK5 | SKN-1 block | MEKK2 mut-MEK5
Cn1cnnc1Sc1ccc(C(=O)OCC(=O)Nc2ccccc2)cc1[N+](=O)[O-] | 0 | 102 | 100 | 8 | 3
COc1ccccc1Cc1c(-c2cccc(Cl)c2)nc2ccc(C)cn12 | -9 | x | x | 5 | x
CCN(CC)CCNC(=O)c1ccc(NC(=O)Cc2ccccc2F)cc1 | 7 | 91 | 95 | 11 | -3
Cc1ccc(NS(=O)(=O)c2c(C)[nH]c(C)c2C(=O)N2CCCCC2)c(Br)c1 | 2 | 103 | 105 | 5 | 4
O=C(NCCc1nnc2ccc(NCCCN3CCOCC3)nn12)c1ccccc1 | 17 | 101 | 105 | 3 | 3
CCN(C(=O)COC(=O)CNC(=O)c1ccc(F)cc1)C1CCS(=O)(=O)C1 (stereo not drawn) | 28* | 103 | 94 | 3 | -5
COC1=CC(=Cc2c(N)n3nc(CC(=O)N4CCCCC4)sc3nc2=O)C=C(OC)C1=O | -200 | 82*[inhibitor] | 70*[inhibitor] | -9 | -14
COC(=O)C1=C(C)NC(C)=C(C(=O)OC)C1C(=O)OC(C)C(=O)c1ccccc1 (stereo not drawn) | 25*! | 96 | 97 | -2 | -1
C[C@H](CO)N1C[C@H](C)[C@@H](CN(C)Cc2ccc(C(=O)O)cc2)Oc2c(NC(=O)Cc3ccccc3)cccc2C1=O | 30* | x | x | 15 | x
Cc1ccc(-c2csc(NC(=O)c3ccc(C)o3)n2)cc1 | 8 | 108 | 108 | 12 | 5
NCCCC[C@H]1CN=C(N)N1CCC12CC3CC(CC(C3)C1)C2 | 38* | 100 | 110 | 4 | 6
OC[C@@H]1CN(Cc2ccco2)C[C@H](n2cnc3c(NC4CC4)ncnc32)O1 | -2 | x | x | 4 | x
CC(=O)c1ccc(OCC(=O)Nc2ccc3c(c2)OCO3)cc1 | -7 | x | x | 22 | x
O=C1C=CC2C3C(=O)N(c4ccccc4)C(=O)C3C1N2Cc1ccccc1 (stereo not drawn) | -6 | x | x | -6 | x
CCOC(=O)N(C)c1c(CC)nc2c(OCc3ccc(S(C)(=O)=O)cc3)cccn12 | -21 | x | x | 16 | x
C=CCn1c(SCc2ccc(Cl)cc2)nc2c1c(=O)[nH]c(=O)n2C | 26* | 91 | 95 | 5 | -6
CC(=O)Nc1ccc(Oc2cc(C#N)c(C#N)cc2N2CCOCC2)cc1 | 41* | 105 | 107 | -21 | 0
COc1ccc([C@H]2CC(=O)C=C(c3cccc(C(C)C)c3)C2)cc1OC | 2 | x | x | 5 | x
COC(=O)c1c(C(=O)OC)c(-c2ccc(Cl)c(Cl)c2)n2c1CCC2 | 23* | 96 | 104 | 12 | 3
CCc1nc2c(OCc3ccc(C(F)(F)F)cc3)cccn2c1N(C)C(=O)c1ccncc1 | -8 | x | x | 54* | x
CCCCCCSc1ccc([C@H]2N[C@@](C)(C(=O)OC)[C@H]3C(=O)N(CC)C(=O)[C@@H]23)cc1 | 2 | x | x | 12 | x
CC(=O)c1cccc(-c2ccnc3c2CC(C(=O)Nc2cccc(NS(C)(=O)=O)c2)O3)c1 (stereo not drawn) | -18 | x | x | 0 | x
Cc1ccc(SCC(=O)OCC(=O)N(CCC#N)c2ccccc2)cc1 | 31* | x | x | -2 | x
COc1ccc(NC(=O)N2CCN(CCC#N)CC2)cc1 | -12 | 100 | 96 | -1 | 0
O=C(Nc1nc(-c2ccc(Cl)s2)cs1)c1cccs1 | -13 | x | x | 48* | x
O=C(NCCC1=CCCCC1)C1CC(=O)N(C2CCCCCC2)C1 (stereo not drawn) | 21* | 103 | 97 | 9 | 1
